Test system: E18 rat cortical neuron-glia co-culture
Assay: myelination (MBP fiber length per Olig2+ nucleus), % of 1 µM DAPT response (DMSO = 0) (% of DAPT); higher = more myelination, active = 50 or more
Conditions: 1 µM; treatment time: 8 days (DIV5-DIV13)
Outline: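 Primary E18 rat cortical co-cultures (papain-dissociated, 20,000 cells/well on poly-d-lysine/laminin 96-well plates) received library compounds at 1 or 5 µM in myelination medium from DIV5 to DIV13. Cells were fixed in 4 % paraformaldehyde and immunostained for MBP and Olig2 with DAPI, and four 10X fields per well in duplicate wells were analysed. Myelination was continuous straight MBP fiber length per Olig2+ nucleus, normalised to 0.1 % DMSO (0) and a 1 µM positive control (100).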

myelination, inactive:
CO[C@H]1/C=C/O[C@@]2(C)Oc3c(C)c(O)c4c(O)c(c5c(nc6cc(C)ccn65)c4c3C2=O)NC(=O)/C(C)=C\C=C\[C@H](C)[C@H](O)[C@@H](C)[C@@H](O)[C@@H](C)[C@H](OC(C)=O)[C@@H]1C [Rifaximin] -4.06, CN(C)CCCN1c2ccccc2CCc2ccccc21 [Imipramine] -3.36, CCCCNC(=O)NS(=O)(=O)c1ccc(C)cc1 [Tolbutamide] -1.85, CCCCN1CCCCC1C(=O)Nc1c(C)cccc1C (configuration not stated) [Bupivacaine] -11.2, COc1cc(N)c(Cl)cc1C(=O)NC1CCN(CCCOc2ccc(F)cc2)CC1OC (configuration not stated) [Cisapride] -1.62, CC(C)C(=O)Nc1ccc([N+](=O)[O-])c(C(F)(F)F)c1 [Flutamide] -7.82, CCOC(=O)C1=C(C)NC(C)=C(C(=O)OC)C1c1cccc(Cl)c1Cl (configuration not stated) [Felodipine] 20.4, O=[N+]([O-])c1cccc2cn[nH]c12 [7-Nitroindazole] -9.77, CCCCC(=O)N(Cc1ccc(-c2ccccc2-c2nnn[nH]2)cc1)[C@H](C(=O)O)C(C)C [Valsartan] -7.17, CN1CC(=O)N2[C@H](c3ccc4c(c3)OCO4)c3[nH]c4ccccc4c3C[C@@H]2C1=O [Tadalafil] -45.7, Nc1nc2c(ncn2COCCO)c(=O)[nH]1 [Acyclovir] -11.9, CC(COc1ccccc1)N(CCCl)Cc1ccccc1 (configuration not stated) [Phenoxybenzamine] -14.4, CO[C@@]1(NC(=O)Cc2cccs2)C(=O)N2C(C(=O)O)=C(COC(N)=O)CS[C@@H]21 [Cefoxitin] -5.64, COc1cc(/C=C/c2ccc(O)cc2)cc(OC)c1 [Pterostilbene] -13.8, CCN(CC)C(=O)C1(c2ccccc2)CC1CN (configuration not stated) [Milnacipran] -8.81, COCCCOc1ccnc(C[S+]([O-])c2nc3ccccc3[nH]2)c1C (configuration not stated) [Rabeprazole] -11.1, Nc1ccn([C@H]2CC[C@@H](CO)O2)c(=O)n1 [Zalcitabine] 3.9, COc1ccc2cc([C@H](C)C(=O)O)ccc2c1 [Naproxen] -5.15, CC(C)[C@H](N)C(=O)OCCOCn1cnc2c(=O)nc(N)[nH]c21 [Valaciclovir] -21.7, CC(=O)O[C@]1(C(C)=O)CC[C@H]2[C@@H]3C=C(C)C4=CC(=O)CC[C@]4(C)[C@H]3CC[C@@]21C [Megestrol acetate] -33.5, NC(N)=Nc1nc(CSCC/C(N)=N/S(N)(=O)=O)cs1 [Famotidine] -13.8, COc1cc(C)c(/C=C/C(C)=C/C=C/C(C)=C/C(=O)O)c(C)c1C [Acitretin] 0.3, CCOC(=O)OC(C)OC1=C(C(=O)Nc2ccccn2)N(C)S(=O)(=O)c2ccccc21 (configuration not stated) [Ampiroxicam] -15.1, CCOC(=O)[C@H](CCc1ccccc1)N[C@@H](C)C(=O)N1Cc2ccccc2C[C@H]1C(=O)O [Quinapril] -0.422, C#C[C@]1(O)CC[C@H]2[C@@H]3CCc4cc(O)ccc4[C@H]3CC[C@@]21C [Ethinyl Estradiol] -18.3, CCOC(=O)N1CCC(=C2c3ccc(Cl)cc3CCc3cccnc32)CC1 [Loratadine] -5.25, Clc1ccccc1C(c1ccccc1)(c1ccccc1)n1ccnc1 [Clotrimazole] 7.64, CC(C)C[C@H](NC(=O)[C@@H](O)[C@H](N)Cc1ccccc1)C(=O)O [Ubenimex] -7.81, COc1nc(C)nc(Cl)c1NC1=NCCN1 [Moxonidine] -10.8, C[C@@H](O)[C@H]1C(=O)N2C(C(=O)O)=C(S[C@@H]3CN[C@H](C(=O)N(C)C)C3)[C@H](C)[C@H]12 [Meropenem] 2.11, CC(=O)OCC(=O)[C@@]1(O)CC[C@H]2[C@@H]3C[C@H](C)C4=CC(=O)C=C[C@]4(C)[C@H]3[C@@H](O)C[C@@]21C [Methylprednisolone acetate] -10.5, C[C@H]1C[C@H]2[C@@H]3CCC4=CC(=O)C=C[C@]4(C)[C@@]3(Cl)[C@@H](O)C[C@]2(C)[C@@]1(O)C(=O)CO [Beclomethasone] -2.48

— the supplement of paper PMC4840960
